Inhibition data for seven molecules are collected here from ChEMBL document CHEMBL1961873, “Compounds: GSK PKIS; Assays: Nanosyn kinase panel” (2012).

Assay [1] addresses MAP/microtubule affinity-regulating kinase 3 (Homo sapiens) (UniProt P27448). The note with it: at 1 µM.
The target of assay [2] is T1, MAP/microtubule affinity-regulating kinase 4 (Homo sapiens) (UniProt Q96L34).
T1 sequence (whole entry): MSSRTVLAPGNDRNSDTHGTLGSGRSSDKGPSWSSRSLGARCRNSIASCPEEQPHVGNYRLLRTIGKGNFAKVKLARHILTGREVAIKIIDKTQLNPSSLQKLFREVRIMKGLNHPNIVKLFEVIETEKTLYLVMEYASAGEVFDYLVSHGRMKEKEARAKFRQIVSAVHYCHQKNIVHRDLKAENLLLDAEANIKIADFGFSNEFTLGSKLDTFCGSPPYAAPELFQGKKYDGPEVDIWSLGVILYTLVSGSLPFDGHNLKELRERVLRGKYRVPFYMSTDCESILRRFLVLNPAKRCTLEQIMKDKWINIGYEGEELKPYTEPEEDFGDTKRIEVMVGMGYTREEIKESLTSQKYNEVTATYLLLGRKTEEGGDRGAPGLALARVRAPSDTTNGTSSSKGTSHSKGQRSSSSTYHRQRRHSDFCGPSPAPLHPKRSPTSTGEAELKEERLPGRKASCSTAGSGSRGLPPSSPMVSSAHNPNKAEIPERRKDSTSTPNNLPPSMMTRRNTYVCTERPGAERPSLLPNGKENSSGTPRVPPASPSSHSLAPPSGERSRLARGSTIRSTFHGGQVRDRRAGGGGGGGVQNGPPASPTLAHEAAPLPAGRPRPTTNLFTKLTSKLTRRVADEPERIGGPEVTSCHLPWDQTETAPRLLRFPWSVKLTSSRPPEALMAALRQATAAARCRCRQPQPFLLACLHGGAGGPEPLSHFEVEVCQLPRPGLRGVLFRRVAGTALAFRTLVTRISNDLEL
The note with it: at 0.1 µM.

Assay [3] has as its target T1, MAP/microtubule affinity-regulating kinase 4 (Homo sapiens). To be noted: at 1 µM.
Assay [4] concerns the target Maternal embryonic leucine zipper kinase (Homo sapiens) (UniProt Q14680). To be noted: at 0.1 µM.
For assay [5] the target is unchanged. To be noted: at 1 µM.
Assay [6] deals with MAP kinase-interacting serine/threonine-protein kinase 1 (Homo sapiens) (UniProt Q9BUB5). The note with it: at 0.1 µM.
The target is the same in assay [7]. To be noted: at 1 µM.
In assay [8] the target is MAP kinase-interacting serine/threonine-protein kinase 2 (Homo sapiens) (UniProt Q9HBH9). To be noted: at 0.1 µM.
Assay [9] has the same target. The note with it: at 1 µM.
Assay [10] has as its target Serine/threonine-protein kinase MARK2 (Homo sapiens) (UniProt Q7KZI7). To be noted: at 0.1 µM.
Assay [11] shares this target. To be noted: at 1 µM.
Assay [12] has as its target PAS domain-containing serine/threonine-protein kinase (Homo sapiens) (UniProt Q96RG2). The note with it: at 0.1 µM.
The target is the same in assay [13]. The note with it: at 1 µM.
In assay [14] the target is Phosphorylase b kinase gamma catalytic chain, skeletal muscle/heart isoform (Homo sapiens) (UniProt Q16816). To be noted: at 0.1 µM.
For assay [15] the target is unchanged. The note with it: at 1 µM.
In assay [16] the target is T2, Phosphorylase b kinase gamma catalytic chain, liver/testis isoform (Homo sapiens) (UniProt P15735).
T2 sequence (whole entry): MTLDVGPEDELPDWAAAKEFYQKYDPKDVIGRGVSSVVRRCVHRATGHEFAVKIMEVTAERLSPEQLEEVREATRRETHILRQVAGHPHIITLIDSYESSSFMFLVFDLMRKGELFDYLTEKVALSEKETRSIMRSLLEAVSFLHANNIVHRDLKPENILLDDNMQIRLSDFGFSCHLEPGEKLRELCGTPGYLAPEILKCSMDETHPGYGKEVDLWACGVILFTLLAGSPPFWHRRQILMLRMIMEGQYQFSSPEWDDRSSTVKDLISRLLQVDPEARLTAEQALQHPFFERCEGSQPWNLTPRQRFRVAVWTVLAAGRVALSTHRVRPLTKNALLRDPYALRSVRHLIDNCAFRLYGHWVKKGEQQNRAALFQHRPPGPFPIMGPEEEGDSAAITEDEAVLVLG
To be noted: at 0.1 µM.

Assay [17] concerns the target T2, Phosphorylase b kinase gamma catalytic chain, liver/testis isoform (Homo sapiens). The note with it: at 1 µM.
Assay [18] has as its target Serine/threonine-protein kinase pim-1 (Homo sapiens) (UniProt P11309). To be noted: at 0.1 µM.
Assay [19] shares this target. The note with it: at 1 µM.
Assay [20] addresses Serine/threonine-protein kinase pim-2 (Homo sapiens) (UniProt Q9P1W9). To be noted: at 0.1 µM.

Serine/threonine-protein kinase pim-1 (Homo sapiens), sequence (P11309 whole entry, looked up): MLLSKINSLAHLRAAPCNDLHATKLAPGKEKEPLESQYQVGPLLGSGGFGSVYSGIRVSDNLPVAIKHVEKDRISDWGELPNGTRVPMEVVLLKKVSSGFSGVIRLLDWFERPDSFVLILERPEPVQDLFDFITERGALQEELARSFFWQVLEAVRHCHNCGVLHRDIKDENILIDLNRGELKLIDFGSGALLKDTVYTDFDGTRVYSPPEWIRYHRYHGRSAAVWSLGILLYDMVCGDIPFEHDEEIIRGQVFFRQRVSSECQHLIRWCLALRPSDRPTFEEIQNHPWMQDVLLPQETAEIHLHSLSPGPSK
PAS domain-containing serine/threonine-protein kinase (Homo sapiens), sequence (Q96RG2 whole entry, the tested form may be a part): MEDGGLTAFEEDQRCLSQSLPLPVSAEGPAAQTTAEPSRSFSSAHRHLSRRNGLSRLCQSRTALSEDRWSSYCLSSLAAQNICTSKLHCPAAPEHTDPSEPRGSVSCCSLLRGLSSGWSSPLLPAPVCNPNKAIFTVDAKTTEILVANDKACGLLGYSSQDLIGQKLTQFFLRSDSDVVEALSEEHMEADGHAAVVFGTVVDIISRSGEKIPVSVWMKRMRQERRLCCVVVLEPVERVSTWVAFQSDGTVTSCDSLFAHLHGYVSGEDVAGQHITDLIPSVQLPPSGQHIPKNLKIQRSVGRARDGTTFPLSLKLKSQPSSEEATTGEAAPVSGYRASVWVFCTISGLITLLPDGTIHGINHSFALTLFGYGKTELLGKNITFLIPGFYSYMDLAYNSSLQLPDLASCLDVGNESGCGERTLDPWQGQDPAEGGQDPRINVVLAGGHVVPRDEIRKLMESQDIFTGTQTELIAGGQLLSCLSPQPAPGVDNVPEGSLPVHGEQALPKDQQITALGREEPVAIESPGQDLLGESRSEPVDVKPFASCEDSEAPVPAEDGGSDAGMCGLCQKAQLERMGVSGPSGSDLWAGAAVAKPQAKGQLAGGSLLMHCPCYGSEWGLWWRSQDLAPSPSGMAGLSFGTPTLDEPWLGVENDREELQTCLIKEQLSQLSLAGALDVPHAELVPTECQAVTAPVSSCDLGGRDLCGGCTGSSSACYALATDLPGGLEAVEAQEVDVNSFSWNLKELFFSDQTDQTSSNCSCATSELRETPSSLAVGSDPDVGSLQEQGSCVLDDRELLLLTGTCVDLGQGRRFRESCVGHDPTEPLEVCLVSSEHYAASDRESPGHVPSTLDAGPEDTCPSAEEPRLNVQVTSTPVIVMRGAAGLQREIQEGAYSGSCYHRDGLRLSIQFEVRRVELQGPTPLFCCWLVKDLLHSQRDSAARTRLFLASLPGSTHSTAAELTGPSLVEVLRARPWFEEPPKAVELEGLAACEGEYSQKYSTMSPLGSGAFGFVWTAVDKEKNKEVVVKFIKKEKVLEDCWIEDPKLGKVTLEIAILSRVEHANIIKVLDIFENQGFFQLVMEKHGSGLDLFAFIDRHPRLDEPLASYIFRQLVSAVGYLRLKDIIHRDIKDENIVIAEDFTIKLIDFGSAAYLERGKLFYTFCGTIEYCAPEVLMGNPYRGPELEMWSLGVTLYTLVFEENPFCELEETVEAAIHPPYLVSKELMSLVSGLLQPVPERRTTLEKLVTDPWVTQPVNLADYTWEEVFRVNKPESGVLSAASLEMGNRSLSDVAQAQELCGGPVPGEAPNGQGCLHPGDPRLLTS
MAP kinase-interacting serine/threonine-protein kinase 2 (Homo sapiens), sequence (Q9HBH9 whole entry, looked up): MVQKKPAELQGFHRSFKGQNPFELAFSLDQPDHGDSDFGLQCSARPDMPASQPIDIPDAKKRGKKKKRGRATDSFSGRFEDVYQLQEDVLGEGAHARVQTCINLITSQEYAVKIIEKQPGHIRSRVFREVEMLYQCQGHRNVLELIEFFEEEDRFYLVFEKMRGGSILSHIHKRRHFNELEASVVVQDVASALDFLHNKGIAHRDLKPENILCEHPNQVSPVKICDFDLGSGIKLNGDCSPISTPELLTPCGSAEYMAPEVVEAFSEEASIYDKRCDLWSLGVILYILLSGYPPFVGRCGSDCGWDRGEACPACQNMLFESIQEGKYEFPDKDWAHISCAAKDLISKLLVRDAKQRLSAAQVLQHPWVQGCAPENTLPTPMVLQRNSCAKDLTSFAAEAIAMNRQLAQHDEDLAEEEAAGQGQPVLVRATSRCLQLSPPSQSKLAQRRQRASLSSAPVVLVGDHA
Maternal embryonic leucine zipper kinase (Homo sapiens), sequence (Q14680 whole entry, looked up): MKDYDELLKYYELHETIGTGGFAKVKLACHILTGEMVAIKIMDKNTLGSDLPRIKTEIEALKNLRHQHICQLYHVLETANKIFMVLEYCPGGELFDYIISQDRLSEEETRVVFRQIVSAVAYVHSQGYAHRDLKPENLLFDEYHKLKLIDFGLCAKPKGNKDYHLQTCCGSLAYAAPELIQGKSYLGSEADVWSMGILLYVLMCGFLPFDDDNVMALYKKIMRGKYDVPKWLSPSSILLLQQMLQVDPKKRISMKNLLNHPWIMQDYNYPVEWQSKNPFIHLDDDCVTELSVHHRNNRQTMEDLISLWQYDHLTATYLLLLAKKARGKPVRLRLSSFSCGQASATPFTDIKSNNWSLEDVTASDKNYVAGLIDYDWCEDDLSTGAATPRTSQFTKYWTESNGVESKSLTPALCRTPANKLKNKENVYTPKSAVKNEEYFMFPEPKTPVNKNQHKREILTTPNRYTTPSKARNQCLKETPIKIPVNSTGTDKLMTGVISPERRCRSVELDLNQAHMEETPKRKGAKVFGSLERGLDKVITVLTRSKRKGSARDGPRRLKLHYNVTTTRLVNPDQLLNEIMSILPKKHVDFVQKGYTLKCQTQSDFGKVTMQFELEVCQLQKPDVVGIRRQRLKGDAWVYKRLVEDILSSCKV
Phosphorylase b kinase gamma catalytic chain, skeletal muscle/heart isoform (Homo sapiens), sequence (Q16816 whole entry, looked up, canonical isoform): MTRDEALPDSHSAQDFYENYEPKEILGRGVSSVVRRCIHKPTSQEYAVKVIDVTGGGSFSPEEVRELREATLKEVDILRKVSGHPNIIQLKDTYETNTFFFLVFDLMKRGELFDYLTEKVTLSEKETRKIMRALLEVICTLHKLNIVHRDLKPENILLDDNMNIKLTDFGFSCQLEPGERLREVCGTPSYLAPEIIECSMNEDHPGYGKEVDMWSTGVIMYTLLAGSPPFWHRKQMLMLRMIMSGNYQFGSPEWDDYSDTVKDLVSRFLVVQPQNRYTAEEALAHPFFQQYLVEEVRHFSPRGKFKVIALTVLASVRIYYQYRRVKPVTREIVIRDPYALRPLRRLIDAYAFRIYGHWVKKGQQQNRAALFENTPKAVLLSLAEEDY
Serine/threonine-protein kinase pim-2 (Homo sapiens), sequence (Q9P1W9 whole entry, looked up): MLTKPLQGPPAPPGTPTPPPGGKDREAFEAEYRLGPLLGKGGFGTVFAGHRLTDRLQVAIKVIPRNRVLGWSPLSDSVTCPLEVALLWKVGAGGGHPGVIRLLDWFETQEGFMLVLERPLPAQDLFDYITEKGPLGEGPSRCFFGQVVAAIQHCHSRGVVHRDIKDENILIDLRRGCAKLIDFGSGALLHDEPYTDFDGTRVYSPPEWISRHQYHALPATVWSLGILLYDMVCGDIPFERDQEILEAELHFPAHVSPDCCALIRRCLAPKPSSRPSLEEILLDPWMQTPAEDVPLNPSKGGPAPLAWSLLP
MAP kinase-interacting serine/threonine-protein kinase 1 (Homo sapiens), sequence (Q9BUB5 whole entry, looked up): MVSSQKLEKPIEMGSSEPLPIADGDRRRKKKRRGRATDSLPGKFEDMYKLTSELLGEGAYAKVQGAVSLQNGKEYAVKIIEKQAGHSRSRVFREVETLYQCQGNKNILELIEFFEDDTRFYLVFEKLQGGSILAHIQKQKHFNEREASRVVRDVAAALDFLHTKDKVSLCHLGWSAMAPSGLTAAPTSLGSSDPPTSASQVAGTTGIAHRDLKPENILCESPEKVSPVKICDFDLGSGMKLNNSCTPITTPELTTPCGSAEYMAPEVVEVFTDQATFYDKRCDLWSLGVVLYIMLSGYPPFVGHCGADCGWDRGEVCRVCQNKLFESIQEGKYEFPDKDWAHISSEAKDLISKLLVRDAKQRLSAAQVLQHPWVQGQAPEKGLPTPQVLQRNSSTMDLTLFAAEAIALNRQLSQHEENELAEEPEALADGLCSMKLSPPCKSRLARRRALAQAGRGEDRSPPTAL
Serine/threonine-protein kinase MARK2 (Homo sapiens), sequence (Q7KZI7 whole entry): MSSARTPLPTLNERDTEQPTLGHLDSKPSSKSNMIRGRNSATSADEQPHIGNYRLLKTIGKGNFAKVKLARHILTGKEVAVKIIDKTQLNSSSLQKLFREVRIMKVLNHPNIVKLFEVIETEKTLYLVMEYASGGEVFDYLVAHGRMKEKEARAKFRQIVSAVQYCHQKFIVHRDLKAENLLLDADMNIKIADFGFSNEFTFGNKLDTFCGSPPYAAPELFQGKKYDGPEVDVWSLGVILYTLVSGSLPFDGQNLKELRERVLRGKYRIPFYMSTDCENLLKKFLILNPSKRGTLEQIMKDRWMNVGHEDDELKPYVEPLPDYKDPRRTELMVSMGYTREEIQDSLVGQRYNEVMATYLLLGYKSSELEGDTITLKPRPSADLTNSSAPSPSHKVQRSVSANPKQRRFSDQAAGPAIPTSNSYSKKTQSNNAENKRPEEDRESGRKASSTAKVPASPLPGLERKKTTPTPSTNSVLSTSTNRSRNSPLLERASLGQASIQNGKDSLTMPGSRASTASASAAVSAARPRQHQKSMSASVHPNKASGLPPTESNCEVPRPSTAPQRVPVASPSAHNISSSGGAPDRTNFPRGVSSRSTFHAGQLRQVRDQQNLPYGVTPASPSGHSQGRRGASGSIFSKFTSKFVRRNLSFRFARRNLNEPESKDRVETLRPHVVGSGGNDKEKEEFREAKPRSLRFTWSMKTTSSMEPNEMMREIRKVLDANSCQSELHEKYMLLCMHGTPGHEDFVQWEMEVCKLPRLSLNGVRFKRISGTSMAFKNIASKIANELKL

Regarding `COc1cc2ncnc(Nc3ccc(C)c(O)c3)c2cc1OC`, the inhibition was determined as 6.46% in assay [1]; 1.47% in [2]; 4.13% in [3]; 5.67% in [4]; 8.15% in [5]; 6.8% in assay [6]. Moreover, the inhibition is 30.9% in [7]; 3.13% in [8]; 15.8% in assay [9]; 2.85% in assay [10]; 0.64% in assay [11]; -0.16% in [12]. Besides, the inhibition came to 0.97% in [13]; 6.64% in assay [14]; 23.5% in assay [15]; 5.48% in assay [16]; 7.74% in assay [17]; 1.41% in [18]. Further, the values for the inhibition in assay [19] and in assay [20] were 1.44% and 1.6%, respectively.

In the case of `Cc1ccc(C(=O)NC2CC2)cc1-c1ccc2[nH]ncc2c1`, the inhibition in [1] was 5.49%; in assay [2], 1.68%; in assay [3] it was 3.83%; in assay [4], -4.14%; in [5] it was -5.86%; in assay [6], -1.37%. The inhibition in [7] is -1.19%; in assay [8], 0.44%; in assay [9], 1.35%; in assay [10] it was 2.15%; in assay [11] it was 5.77%; in [12], 1.24%. Further, the inhibition in assay [13] is 1.27%; in [14] it was -0.37%; in assay [15], 1.36%; in [16] it was -5.73%; in assay [17] it was -5.52%; in [18] it was 1.72%. Further, the results for the inhibition in assay [19] and in [20] were 4.32% and 0.52%, respectively.

As for `Cc1ccc2c(-c3ccnc(Nc4cccc(C(F)(F)F)c4)n3)c(-c3ccccc3)nn2n1`, the inhibition in assay [1] was 3.93%; in assay [2] it was 2.61%; in [3], 2.82%; in assay [4] it was 5.84%; in assay [5], 10.4%; in assay [6] it was 3.3%. In addition, the inhibition in [7] is 4.19%; in assay [8], 2.04%; in [9], 3.52%; in [10], 1.89%; in assay [11], 4.11%; in [12], -0.16%. For the same molecule, the inhibition is -0.17% in assay [13]; 2.62% in [14]; 7.08% in assay [15]; 4.1% in assay [16]; 4.82% in assay [17]; 1.05% in assay [18]. Further, the inhibition in [19] is 1.72%; in assay [20] it was -0.26%.

With `Nc1nccc(-c2c(-c3ccc(F)cc3)ncn2CCCN2CCOCC2)n1`, the inhibition came out at 8.72% in assay [1]; 1.4% in [2]; 1.82% in assay [3]; 9.7% in assay [4]; 2.83% in [5]; 2.6% in assay [6]. Further, the inhibition is 7.69% in [7]; 1.53% in assay [8]; 0.94% in assay [9]; 3.08% in [10]; 1.26% in assay [11]; -0.18% in assay [12]. Moreover, the inhibition turned out to be 0.84% in assay [13]; 5.3% in [14]; 5.42% in assay [15]; 3.78% in assay [16]; 4.82% in assay [17]; 1.45% in [18]. The figures for the inhibition in assay [19] and in assay [20] were 0.82% and 0.76%, respectively.

In the case of `c1ccc(Nc2ncc(-c3ccccc3)o2)cc1`, the inhibition was determined as 4.02% in assay [1]; 2.77% in [2]; 4.32% in assay [3]; 5.53% in [4]; 9.84% in assay [5]; 1.77% in assay [6]. Besides, the inhibition in assay [7] was 3.22%; in [8] it was 0.51%; in [9], 4.71%; in assay [10], 0.14%; in assay [11], 2.64%; in [12] it was -0.05%. Moreover, the inhibition was -0.71% in [13]; 2.61% in assay [14]; 10.9% in assay [15]; 6.62% in assay [16]; 6.17% in assay [17]; 1.47% in assay [18]. For the same molecule, the inhibition in assay [19] is 3.45%; in assay [20], -1.31%.

For `CN(C)c1cc2c(Nc3ccc4c(cnn4Cc4ccccc4)c3)ncnc2cn1`, the inhibition in assay [1] is -0.35%; in assay [2] it was 1.14%; in [3] it was 1.04%; in assay [4] it was 2.68%; in assay [5], 2.1%; in assay [6], 3.47%. Moreover, the inhibition in assay [7] was found to be 19.4%; in assay [8], 3.73%; in assay [9], 23%; in assay [10], 0.19%; in assay [11], 0.46%; in assay [12] it was 0.31%. Also, the inhibition in assay [13] was -1.1%; in assay [14], 2.72%; in assay [15] it was 4.62%; in assay [16], 3.31%; in [17], 1.97%; in [18] it was -0.22%. Further, the results for the inhibition in assay [19] and in assay [20] were 1.78% and -0.29%, respectively.

`Oc1cccc(-c2nc(-c3ccccc3)[nH]c2-c2ccncc2)c1`: the inhibition in assay [1] was determined as 6.43%; in assay [2], 1.16%; in [3] it was 2.71%; in [4], 4.46%; in assay [5] it was 5.5%; in [6] it was 5.55%. Further, the inhibition is 25.6% in [7]; 1.57% in [8]; 14.8% in assay [9]; -0.88% in assay [10]; 0.43% in assay [11]; 0.7% in assay [12]. Moreover, the inhibition in assay [13] was 0.32%; in assay [14], 4.05%; in [15], 3.93%; in assay [16] it was 5.23%; in assay [17], 4.95%; in assay [18] it was 0.8%. In addition, the results for the inhibition in assay [19] and in [20] were 2.57% and -0.34%, respectively.

One may read the inhibition as the change of the read-out against control, counted positive when it falls.
